“And” between values parts separate entries of the source, which are not always exact repeats. Equal entries are not always repeated. Unmarked numbers belong to inactive results. Inconclusive results are not listed. The source made the active and inactive calls. Unless noted, calls come from the whole dose curve; as a rule, active = well fitted curve in the direction sought with a large enough effect in the repeat runs; inconclusive = weak or mixed curves; inactive = no such curve, though single readings can be large; an effect the other way counts as inactive or inconclusive.

A short description of assay [1]: qHTS assay for small molecule agonists of the p53 signaling pathway (AID 651631; calls by dose curve; note: nearly all actives have a fitted effect of over 15% in size; note: potency is the fitted concentration of half-maximal effect). The method, boiled down: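 Stably transfected HCT-116 cells (beta-lactamase behind p53 response elements) get compounds after a 5 h settling period; 16 h later at 37 °C, FRET substrate is loaded and fluorescence read after 2 h.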
Background: Quantitative high-throughput screening tests each substance at several concentrations.

Assay [2] can be described thus: qHTS assay for small molecules that induce genotoxicity in human embryonic kidney cells expressing luciferase-tagged ATAD5 (AID 651632). Note: nearly all actives have a fitted effect of over 15% in size. An outline of the steps:
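Genotoxicity read-out via ATAD5-luciferase: HEK293T cells, 16 hr compound incubation at 37C, Amplite detection.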

Assay [3] is described as follows: qHTS assay for small molecules that induce genotoxicity in human embryonic kidney cells expressing luciferase-tagged ATAD5 - cell viability (AID 651634; calls by dose curve; note: nearly all actives have a fitted effect of over 25% in size). The method, boiled down: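 Live-cell protease activity (CellTiter-Fluor, fluorescence) indicates viability. HEK293T cells with luciferase-tagged ATAD5; 15.5 hr compound treatment at 37C.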
Assay [4] can be described thus: qHTS assay for small molecule disruptors of the mitochondrial membrane potential - cell viability (AID 720634; calls by dose curve; note: nearly all actives have a fitted effect of over 20% in size; note: potency is the fitted concentration of half-maximal effect). An outline of the steps:
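Human hepatoma HepG2 cells were treated for 1 hr with test chemicals, then given m-MPI dye and CellTiter-Glo. Cell viability reflects luminescence proportional to cellular ATP.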

A short description of assay [5]: qHTS assay for small molecule disruptors of the mitochondrial membrane potential (AID 720635). Note: potency is the fitted concentration of half-maximal effect. An outline of the steps: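 HepG2 cells exposed to compound 1 hr at 37C, then Mito-MPS dye 30 min. Ratio read of aggregate (540/590 nm) versus monomer (490/535 nm) fluorescence.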
A short description of assay [6]: qHTS assay to test for compound auto fluorescence at 590 nm (red) in HepG2 cells (AID 720674). The method, boiled down: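 HepG2 cells, 2,000 per well in MEM with 10% FBS, attached overnight at 37 C, then got 23 nL compound or DMSO. After 1 hr at 37 C, 5% CO2, red fluorescence was read at 540/590 nm against Rose Bengal sodium as reference.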
Assay [7] can be described thus: qHTS assay to test for compound auto fluorescence at 535 nm (green) in HepG2 cells (AID 720675).
The nature of assay [8]: qHTS assay to test for compound auto fluorescence at 460 nm (blue) in HEK293 cells (AID 720678). Note: potency is the fitted concentration of half-maximal effect. The method, boiled down: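 Triamterene serves as the blue fluorophore standard. Compound signal at 405/460 nm is read in HEK293 wells (2,000 cells, 10% dialyzed FBS) after overnight treatment at 37C.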
Assay [9] is described as follows: qHTS assay to test for compound auto fluorescence at 590 nm (red) in HEK293 cells (AID 720679). The method, boiled down: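 We plated HEK293 cells in 10% dialyzed FBS medium, let them adhere for 4-5 hr, then added 23 nL compound. Overnight at 37C and 5% CO2 preceded fluorescence measurement at 540/590nm.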
Assay [10] can be described thus: qHTS assay for small molecule agonists of the p53 signaling pathway - cell viability (AID 651633; calls by dose curve;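 note: p53RE-bla HCT reporter cells with a stable beta-lactamase p53 reporter; series mostly up to about 83 µM; nearly all actives have a fitted effect of over 30% in size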). The method, boiled down: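 p53RE-bla cells were treated with compound for 16 hours at 37 C. Cytotoxicity was then measured as CellTiter-Glo luminescence after 30 min at room temperature.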
Tags give direction and shape of the fitted curve or compound fluorescence and quenching.

In the case of `O=NN(CCO)CCO`, the Potency entry in [1], in [2], in [3], in assay [4], in [5] and in [7] was “inactive” each time. Moreover, the Potency result in [8] was “inactive”. In addition, the compound was called inactive in assay [6] and in assay [9].

Consider `C=CCBr`, for which the Potency result in assay [1], in assay [2], in [3], in assay [4], in assay [7] and in assay [8] was “inactive” each time. Also, the outcome in assay [6] and in assay [9] was inactive.

`O=C1C[C@@H]2OCC=C3CN4CC[C@]56c7ccccc7N1[C@H]5[C@H]2[C@H]3C[C@H]46`: the Potency result in [1], in assay [3], in [4], in [5], in [7] and in assay [8] was “inactive” each time. Further, the compound was called inactive in assay [6] and in assay [9].

For the compound `Nc1ccccc1-c1ccccc1`, the Potency result in [1], in assay [2], in assay [4], in assay [7] and in [8] was “inactive” throughout. For the same compound, the outcome in assay [6] and in assay [9] was inactive.

Regarding `CCCC[N+]1(C)CCCC1` (tested in a mixture with another compound), the Potency result in [1], in assay [2], in [3], in assay [4], in [7] and in assay [8] was “inactive” in each case. For the same compound, the outcome in assay [6] and in assay [9] was inactive.

On to `N#Cc1c[nH]cc1-c1cccc2c1OC(F)(F)O2`, for which the Potency in assay [1] was 8.63 µM (active); in [4], 5.45 µM (active); in assay [5], 2.17 µM (active). For the same compound, the Potency entry in assay [2], in assay [3], in assay [7] and in assay [8] was “inactive” in each case. For the same compound, in assay [6], the call was inactive.

As for `CCN(CC)CCN1C(=O)CN=C(c2ccccc2F)c2cc(Cl)ccc21`, the Potency entry in [1], in assay [2], in assay [10], in assay [4], in assay [7] and in [8] was “inactive” throughout. Also, the outcome in assay [6] and in assay [9] was inactive.

As for `CNC(=O)Oc1cc(C)cc(C(C)C)c1`, the Potency entry in [1], in assay [2], in assay [3], in [4], in [7] and in assay [8] was “inactive” in each case. For the same compound, the result in [6] and in assay [9] was inactive.

As for `CN`, the Potency entry in assay [1], in assay [10], in assay [3], in assay [4], in assay [5] and in [7] was “inactive” throughout. Moreover, the Potency entry in [8] is “inactive”. Besides, the compound was called inactive in assay [6] and in [9].

With `C#CCO`, the Potency entry in [1], in assay [2], in assay [10], in assay [3], in assay [7] and in assay [8] was “inactive” each time. For the same compound, the compound was called inactive in assay [6].

For `C[N+]1(C)[C@@H]2CC[C@H]1CC(OC(=O)C(CO)c1ccccc1)C2` (stereo partly drawn), the Potency result in assay [1], in assay [2], in assay [3], in assay [4], in assay [5] and in assay [7] was “inactive” throughout. Besides, the compound was classed as inactive in [6].

Consider `c1csc(-c2ccc(-c3cccs3)s2)c1`, for which the Potency was 34.4 µM (active) in [1] and 61.1 µM (active) in [5]. Besides, the Potency entry in [10], in [3], in assay [7] and in assay [8] was “inactive” each time. For the same compound, the call in [6] and in [9] was inactive.

Turning to `CC(C)NCC(O)c1ccccc1Cl` (stereo not drawn), the Potency entry in assay [1], in assay [2], in assay [3], in assay [4], in assay [5] and in assay [7] was “inactive” in each case. In addition, the Potency entry in assay [8] was “inactive”. The result in assay [6] and in assay [9] was inactive.

As for `CCOC(=O)CCN(SN(C)C(=O)Oc1cccc2c1OC(C)(C)C2)C(C)C`, the Potency result in assay [1], in assay [2], in assay [10], in assay [3], in [7] and in [8] was “inactive” each time. Further, the call in assay [6] and in assay [9] was inactive.

Take `Nc1nc(N)nc(Cl)n1`: the Potency entry in assay [1], in assay [2], in assay [3], in assay [4], in [5] and in assay [7] was “inactive” each time. Further, in [8], the Potency result was “inactive”. Besides, the call in assay [6] and in [9] was inactive.

Take `O=Cc1ccccc1`: the Potency result in assay [1], in assay [2], in [3], in assay [4], in assay [5] and in [7] was “inactive” in each case. Moreover, the Potency result in assay [8] was “inactive”. Also, the compound was called inactive in [6] and in [9].

In the case of `Cc1cc(C2CC2)nc(Nc2ccccc2)n1`, the Potency result in assay [1], in [2], in assay [10], in assay [3], in assay [7] and in assay [8] was “inactive” each time. The compound was called inactive in assay [6] and in assay [9].

Consider `CC1=C2C[C@H]3[C@@H](CC=C4C[C@@H](O)CC[C@@]43C)[C@@H]2CC[C@]12O[C@@H]1C[C@H](C)CN[C@H]1[C@H]2C`, for which the Potency entry in assay [1], in assay [10], in [3], in [7] and in assay [8] was “inactive” each time. Also, the result in assay [6] and in [9] was inactive.

On to `CC(=O)C(Cl)C(=O)N(C)C` (stereo not drawn), for which the Potency result in [1], in assay [2], in [3], in [4], in assay [7] and in [8] was “inactive” throughout. Also, the compound was classed as inactive in assay [6] and in [9].

With `CN1CCc2cc3c(cc2C1O)OCO3` (stereo not drawn), the Potency in [1] is 61.5 µM (active); in assay [8] it was 35.5 µM [fluorescent] (active). For the same compound, the Potency result in [2], in assay [10], in [4] and in assay [7] was “inactive” in each case. The outcome in assay [6] and in assay [9] was inactive.

As for `O=C1C2(Cl)C3(Cl)C4(Cl)C(Cl)(Cl)C5(Cl)C3(Cl)C1(Cl)C5(Cl)C24Cl` (stereo not drawn), the Potency in assay [1] is 60.1 µM (active); in assay [4] it was 1.9 µM (active); in assay [5], 536 nM (active) and 585 nM (active). Further, the Potency entry in [2], in [7] and in assay [8] was “inactive” each time. In addition, the outcome in [6] and in assay [9] was inactive.

As to `CCN(CC)Cc1nccn1-c1ccc([N+](=O)[O-])cc1C(=O)c1ccccc1Cl`, the Potency entry in assay [1], in [2], in assay [3], in [4], in assay [5] and in assay [7] was “inactive” in each case. In addition, the Potency entry in [8] was “inactive”. Also, the result in [6] and in assay [9] was inactive.

For the compound `CC(Cc1ccc2c(c1)OCO2)NO` (stereo not drawn), the Potency result in assay [1], in assay [10], in assay [3], in assay [4], in assay [7] and in assay [8] was “inactive” in each case. Further, the outcome in assay [6] and in [9] was inactive.

Regarding `CCN(CC)C(=O)N[C@@H]1C=C2c3cccc4[nH]cc(c34)C[C@@H]2N(C)C1`, the Potency entry in [1], in assay [2], in assay [10], in assay [4], in assay [7] and in assay [8] was “inactive” in each case. The Potency in [5] is 1.68 µM (active). Moreover, the outcome in assay [6] and in assay [9] was inactive.

For `COC(=O)c1ccccc1S(=O)(=O)NC(=O)Nc1nc(C)nc(OC)n1`, the Potency result in assay [1], in assay [2], in assay [3], in assay [4], in assay [7] and in [8] was “inactive” in each case. For the same compound, the outcome in assay [6] and in [9] was inactive.

(Values after PubChem BioAssay (Tox21).)
